The text below walks through data of PubChem BioAssay (Tox21).

“And” between values parts separate entries of the source, which are not always exact repeats. Equal values may be shown once. Records with an inconclusive call do not appear. More than one record can exist for a structure, and the calls need not agree. The source made the active and inactive calls. Unless noted, calls come from the whole dose curve.

The nature of assay [1]: Nuclear factor erythroid 2-related factor 2/antioxidant responsive element (Nrf2/ARE) small molecule agonists: qHTS cell viability counter screen in human keratinocytes (AID 1919968; active = well fitted curve in the direction sought with a large enough effect in the repeat runs; an effect the other way counts as inactive or inconclusive; note: nearly all actives have a fitted effect of over 55% in size). The method in brief: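 CellTiter-Fluor fluorescence, read 1 h after reagent, gave viability in the same wells as the ARE-luciferase assay. KeratinoSens cells (1,500/well) had 23 h compound exposure at 37 C/5% CO2 following 5 h plating.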
(Quantitative high-throughput screening tests each substance at several concentrations.)

A short description of assay [2]: Nuclear factor erythroid 2-related factor 2/antioxidant responsive element (Nrf2/ARE) small molecule agonists: luciferase reporter gene qHTS assay in human keratinocytes (AID 1919969). Note: nearly all actives have a fitted effect of over 35% in size. Note: potency is the fitted concentration of half-maximal effect. On the technique in general: A reporter such as luciferase makes a cellular process visible.
Assay [3] addresses Gonadotropin-releasing hormone receptor (Homo sapiens) (UniProt P30968). Description: Human gonadotropin-releasing hormone receptor (GnRHR) small molecule agonists, calcium flux assay in GnRHR-HEK293 cells (AID 1920063). Note: nearly all actives have a fitted effect of over 35% in size. Note: potency is the fitted concentration of half-maximal effect. A digest of the protocol: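 Agonist mode: compounds at 15 concentrations, in triplicate, went onto calcium dye-loaded GnRHR-HEK293 cells. Intracellular calcium was then followed as 480/540 nm fluorescence at 1 s intervals over 3 min.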
For orientation: A change in cytosolic calcium serves as a functional read-out for many receptors and channels.

Assay [4] deals with KiSS-1 receptor (Homo sapiens) (UniProt Q969F8). The assay can be described thus: Human kisspeptin (KISS1R) small molecule agonists, calcium flux assay in KISS1R-HEK293 cells (AID 1920064; active = well fitted curve in the direction sought with a large enough effect in the repeat runs; an effect the other way counts as inactive or inconclusive). The method in brief:
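Agonist mode: intracellular calcium rise tracked at 1 s intervals over 3 min (480/540 nm) immediately after compound addition to dye-loaded KISS1R-HEK293 stable cells. Each compound tested at 15 concentrations in triplicate.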

The nature of assay [5]: G protein-coupled receptor (GPCR) small molecule agonists, calcium flux assay: HEK293 wild type cell line counter screen (AID 1920065). A digest of the protocol: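 Calcium flux counter screen: compound added in agonist mode at 15 concentrations in triplicate to dye-loaded parental HEK293 cells. Fluorescence (480/540) read kinetically for 3 min; ATP served as positive control.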

A short description of assay [6]: p53 small molecule agonists, cell-based qHTS assay with human liver microsomes (AID 1963577).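 Note: p53 response element beta-lactamase reporter cells with liver microsomes plus NADPH.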 A digest of the protocol:
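Metabolically competent format: test substances, human liver microsomes and NADPH (both 0.5 mg/mL final) incubated with p53RE-bla cells 16 h at 37 C. Beta-lactamase reporter signal then quantified by fluorescence.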

A short description of assay [7]: p53 small molecule agonists, cell-based qHTS assay with rat liver microsomes (AID 1963578). The method in brief: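 Each plate received p53RE-bla cells, then compound, then rat liver microsomes and NADPH (both 0.5 mg/mL final). Plates were held 16 h at 37 C, and beta-lactamase activity was detected with LiveBLAzer over 2 h.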
Assay [8] is described as follows: p53 small molecule agonists, cell-based qHTS assay with human liver microsomes: qHTS cell viability counter screen (AID 1963579). Note: nearly all actives have a fitted effect of over 45% in size. The method in brief: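 Tox21 library compounds, delivered from DMSO stocks, were tested on p53RE-bla cells together with 0.5 mg/mL human liver microsomes and 0.5 mg/mL NADPH (final) over 16 h at 37 C; CellTiter-Glo luminescence served as the cytotoxicity measure.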

A short description of assay [9]: p53 small molecule agonists, cell-based qHTS assay with rat liver microsomes: qHTS cell viability counter screen (AID 1963580). Note: nearly all actives have a fitted effect of over 45% in size. A digest of the protocol: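 Rat liver microsome (0.5 mg/mL final) and NADPH (0.5 mg/mL final) co-incubation with compounds for 16 h at 37 C on HCT-116 p53RE-bla cells; cytotoxicity taken from intracellular ATP luminescence.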
A short description of assay [10]: p53 small molecule agonists, cell-based qHTS assay: qHTS cell viability counter screen (AID 1963581). Note: nearly all actives have a fitted effect of over 45% in size. Note: potency is the fitted concentration of half-maximal effect. A digest of the protocol:
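Counter screen read by CellTiter-Glo luminescence (ATP content, 30 min at room temperature), run in the same wells as the beta-lactamase reporter read. HCT-116 p53RE-bla cells saw compounds for 16 h at 37 C.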

The nature of assay [11]: p53 small molecule agonists, cell-based qHTS assay (AID 1963582; active = well fitted activation curve with a large enough effect in the signal ratio in the repeat runs, not every such curve was filed as active; the % refers to the signal ratio). The method in brief:
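Read-out is beta-lactamase FRET fluorescence after 2 h at room temperature with LiveBLAzer B/G substrate. p53 response element-bla cells were treated 16 h at 37 C with compounds in DMSO, added 5 h after seeding.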

Assay [12] concerns the target 5-hydroxytryptamine receptor 2A (Homo sapiens) (UniProt P28223). The assay can be described thus: 5-hydroxytryptamine receptor 2A (HTR2A) small molecule antagonists, cell-based qHTS assay (AID 1963586). Note: nearly all actives have a fitted effect of over 45% in size. The method in brief: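 CHO cells stably expressing human HTR2A were plated for 18 h at 37 C, then loaded with calcium dye for 1 h. Compounds were preincubated 5 min at room temperature before DOI (4 nM solution) was added. Kinetic fluorescence was read for 3 min.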

Assay [13] shares this target. The assay can be described thus: 5-hydroxytryptamine receptor 2A (HTR2A) small molecule agonists, cell-based qHTS assay (AID 1963587). Note: nearly all actives have a fitted effect of over 30% in size. A digest of the protocol:
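Kinetic calcium-flux fluorescence (2 min, 1 sec intervals) after compound addition in agonist mode. HTR2A-CHO cells were cultured 18 h, then dye-loaded 1 h at 37 C.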

A short description of assay [14]: cAMP Responsive Elements (CRE) small molecule agonists, cell-based qHTS assay (AID 1963590). A digest of the protocol:
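Agonist mode: compound added to CRE-bla HEK 293T cells (2,000/well, 18 h after plating) for 3 h at 37 C/5% CO2. Reporter activity detected via FRET beta-lactamase substrate, 2 h room-temperature loading.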

Assay [15] can be described thus: cAMP Responsive Elements (CRE) small molecule antagonists, cell-based qHTS assay (AID 1963591; active = well fitted inhibition curve with a large enough effect in the signal ratio in the repeat runs, not every such curve was filed as active; the % refers to the signal ratio). A digest of the protocol: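 Antagonist mode: compounds are added alongside the adenylyl cyclase activator NKH477 (0.25 uM final) to CRE-bla HEK293T cells for 3 h. LiveBLAzer FRET substrate, 2 h at room temperature, reports bla expression.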
In assay [16] the target is Beta-2 adrenergic receptor (Homo sapiens) (UniProt P07550). The assay can be described thus: Adrenergic beta2 receptor (ADRB2) small molecule antagonists, cell-based qHTS assay (AID 1963592). Note: series mostly up to about 92 µM; nearly all actives have a fitted effect of over 50% in size. The method in brief: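 Assay format: CHO-ADRB2 cells, 18-20hr seeding at 37C/5% CO2, then compound plus 1nM isoproterenol agonist mix for 0.5hr RT. Homogeneous time-resolved fluorescence cAMP detection after 1hr, expressed as 665/615 nm ratio.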
Sequence of Beta-2 adrenergic receptor (Homo sapiens) (P07550 whole entry, looked up): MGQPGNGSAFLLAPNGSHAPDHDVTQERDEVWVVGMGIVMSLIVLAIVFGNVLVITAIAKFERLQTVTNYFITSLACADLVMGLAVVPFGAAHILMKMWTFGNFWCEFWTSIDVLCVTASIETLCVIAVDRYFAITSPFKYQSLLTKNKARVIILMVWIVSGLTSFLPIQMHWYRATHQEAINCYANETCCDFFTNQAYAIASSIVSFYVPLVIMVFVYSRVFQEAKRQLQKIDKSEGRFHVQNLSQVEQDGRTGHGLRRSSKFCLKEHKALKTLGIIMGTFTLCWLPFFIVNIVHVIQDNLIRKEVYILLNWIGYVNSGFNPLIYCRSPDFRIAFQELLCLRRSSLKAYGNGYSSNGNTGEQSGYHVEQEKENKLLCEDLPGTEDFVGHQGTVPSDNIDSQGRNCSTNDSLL

Assay [17] addresses D(2) dopamine receptor (Homo sapiens) (UniProt P14416). Description: Dopamine D2 receptor (DRD2) small molecule agonists, cell-based qHTS assay (AID 1963594). Note: nearly all actives have a fitted effect of over 35% in size. The method in brief:
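cAMP accumulation in DRD2-HEK293 cells measured by HTRF after 1 h detection; compounds added 10 min before NKH477 (200nM […]) forskolin-analogue stimulation, 30 min at room temperature, with Ro20-1724 present at 0.1 mM final.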

The target is the same in assay [18]. Description: Dopamine D2 receptor (DRD2) small molecule antagonists, cell-based qHTS assay (AID 1963595; active = well fitted inhibition curve with a large enough effect in the signal ratio in the repeat runs, with a control signal flat; the % refers to the signal ratio). A digest of the protocol:
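Human DRD2 antagonist qHTS measuring cAMP by HTRF. The cells are exposed to compound for 10 min, then to NKH477 (200 nM) and quinpirole (12 nM) for 30 min at RT, with Ro20-1724 (0.1 mM) present throughout.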

For assay [19], the target named is Beta-2 adrenergic receptor (Homo sapiens) (UniProt P07550). The assay can be described thus: Adrenergic beta2 receptor (ADRB2) small molecule agonists, cell-based qHTS assay (AID 1963593).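 Note: CHO cells stably overexpressing human ADRB2.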 The method in brief: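 CHO cells stably over-expressing ADRB2 were plated overnight at 37C, then dosed with compounds plus a stimulation mix containing 100uM IBMX and 25uM Ro-20-1724 for 0.5hr at room temperature. cAMP was measured by HTRF competition, 1hr.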

The target in assay [20] is Muscarinic acetylcholine receptor M1 (Homo sapiens) (UniProt P11229). The assay can be described thus: Cholinergic receptor muscarinic 1 (CHRM1) small molecule antagonists, cell-based qHTS assay (AID 1963588). Note: nearly all actives have a fitted effect of over 40% in size. A digest of the protocol: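 Compounds were tested at 15 concentrations in three independent runs. Dye-loaded CHRM1-CHO cells were exposed 5 min at room temperature before stimulation by acetylcholine added at 50nM. Intracellular calcium was read kinetically on FDSS for 3 min.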
Sequence of Muscarinic acetylcholine receptor M1 (Homo sapiens) (P11229 whole entry, looked up): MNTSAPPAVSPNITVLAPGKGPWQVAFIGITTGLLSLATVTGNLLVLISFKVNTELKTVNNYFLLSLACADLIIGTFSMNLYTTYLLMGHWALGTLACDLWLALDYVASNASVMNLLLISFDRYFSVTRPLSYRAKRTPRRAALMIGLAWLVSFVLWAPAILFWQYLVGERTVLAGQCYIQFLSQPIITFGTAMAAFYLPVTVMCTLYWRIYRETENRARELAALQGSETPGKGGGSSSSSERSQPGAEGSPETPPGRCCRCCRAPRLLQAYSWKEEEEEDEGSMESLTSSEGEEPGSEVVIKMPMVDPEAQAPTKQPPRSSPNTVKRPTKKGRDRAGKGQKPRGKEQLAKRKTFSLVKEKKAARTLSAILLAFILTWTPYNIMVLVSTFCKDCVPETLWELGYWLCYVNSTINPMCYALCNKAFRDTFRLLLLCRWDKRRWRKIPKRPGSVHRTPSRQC

Sequence of KiSS-1 receptor (Homo sapiens) (Q969F8 whole entry, looked up): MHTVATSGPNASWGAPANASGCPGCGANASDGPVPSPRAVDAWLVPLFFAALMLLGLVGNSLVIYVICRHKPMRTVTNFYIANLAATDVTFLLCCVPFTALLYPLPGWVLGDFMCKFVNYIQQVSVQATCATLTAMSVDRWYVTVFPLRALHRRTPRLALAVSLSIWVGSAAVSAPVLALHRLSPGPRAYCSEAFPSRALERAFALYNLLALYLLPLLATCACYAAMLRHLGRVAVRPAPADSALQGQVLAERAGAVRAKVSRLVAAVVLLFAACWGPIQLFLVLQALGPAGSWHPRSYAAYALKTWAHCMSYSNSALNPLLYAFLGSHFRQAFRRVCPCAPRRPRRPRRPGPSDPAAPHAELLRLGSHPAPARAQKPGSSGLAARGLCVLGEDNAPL
Sequence of D(2) dopamine receptor (Homo sapiens) (P14416 whole entry, looked up): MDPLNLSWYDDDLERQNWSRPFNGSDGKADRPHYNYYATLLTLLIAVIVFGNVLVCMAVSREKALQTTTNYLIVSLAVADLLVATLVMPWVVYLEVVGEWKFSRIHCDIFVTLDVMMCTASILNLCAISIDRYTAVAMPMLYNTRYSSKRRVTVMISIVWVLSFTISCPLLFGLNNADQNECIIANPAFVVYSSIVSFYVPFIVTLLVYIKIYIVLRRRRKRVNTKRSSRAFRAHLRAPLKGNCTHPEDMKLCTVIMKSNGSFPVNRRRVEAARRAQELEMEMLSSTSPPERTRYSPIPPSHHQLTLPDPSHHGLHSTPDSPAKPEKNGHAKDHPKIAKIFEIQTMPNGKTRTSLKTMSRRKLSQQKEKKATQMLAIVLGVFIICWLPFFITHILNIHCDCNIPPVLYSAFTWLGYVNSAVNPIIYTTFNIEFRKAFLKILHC
Sequence of 5-hydroxytryptamine receptor 2A (Homo sapiens) (P28223 whole entry, looked up): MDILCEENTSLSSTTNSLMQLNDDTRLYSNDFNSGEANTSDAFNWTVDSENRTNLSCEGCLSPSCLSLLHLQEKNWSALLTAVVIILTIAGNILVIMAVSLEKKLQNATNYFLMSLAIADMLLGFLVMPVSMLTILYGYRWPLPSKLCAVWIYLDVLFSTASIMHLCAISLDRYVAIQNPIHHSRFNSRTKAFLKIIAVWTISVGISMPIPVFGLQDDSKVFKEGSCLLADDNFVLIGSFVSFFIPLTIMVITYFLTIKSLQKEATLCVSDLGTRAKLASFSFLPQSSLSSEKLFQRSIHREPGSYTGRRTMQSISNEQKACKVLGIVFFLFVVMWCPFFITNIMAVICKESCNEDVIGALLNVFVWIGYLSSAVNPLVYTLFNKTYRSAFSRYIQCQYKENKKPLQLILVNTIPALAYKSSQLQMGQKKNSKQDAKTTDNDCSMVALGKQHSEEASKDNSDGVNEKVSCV
Sequence of Gonadotropin-releasing hormone receptor (Homo sapiens) (P30968 whole entry, looked up): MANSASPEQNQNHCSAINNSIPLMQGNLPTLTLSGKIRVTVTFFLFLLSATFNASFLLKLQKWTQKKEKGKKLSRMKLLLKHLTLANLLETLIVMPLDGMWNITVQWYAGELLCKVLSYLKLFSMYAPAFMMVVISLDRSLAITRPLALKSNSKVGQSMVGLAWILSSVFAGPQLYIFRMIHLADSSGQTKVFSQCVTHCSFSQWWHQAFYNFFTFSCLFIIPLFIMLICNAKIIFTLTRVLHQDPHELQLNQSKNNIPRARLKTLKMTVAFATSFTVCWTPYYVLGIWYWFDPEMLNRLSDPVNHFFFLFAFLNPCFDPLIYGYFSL

Take `CNC[C@H](O)[C@@H](O)[C@H](O)[C@H](O)CO`: the Potency entry in assay [1], in [2], in [3], in assay [4], in assay [5] and in [6] was “inactive” throughout. Further, the Potency result in assay [7], in assay [8], in assay [9], in assay [10], in assay [11] and in assay [12] was “inactive” each time. Also, the Potency entry in assay [13], in [14], in assay [15], in assay [16], in [17] and in assay [18] was “inactive” in each case.

As to `CN(C)Cc1cc(CN(C)C)c(O)c(CN(C)C)c1`, the Potency entry in assay [1], in assay [2], in assay [3], in [4], in assay [5] and in assay [6] was “inactive” throughout. The Potency entry in [7], in [8], in [9], in assay [10], in [11] and in assay [12] was “inactive” in each case. The Potency result in [13], in assay [14], in assay [15], in assay [16], in [17] and in [18] was “inactive” in each case.

For `CCCCCCCCCCCCc1ccccc1`, the Potency result in assay [1], in assay [3], in assay [4], in assay [5], in assay [6] and in [7] was “inactive” each time. In addition, the Potency result in assay [8], in assay [9], in assay [10], in assay [11], in [12] and in [13] was “inactive” each time. Besides, the Potency entry in assay [14], in assay [15], in [16], in assay [19], in [17] and in assay [18] was “inactive” in each case. The Potency in assay [2] was 61.2 µM (active) and inactive.

In the case of `CCOC(=O)CC(=O)OCC`, the Potency entry in assay [1], in [2], in assay [3], in [4], in assay [5] and in assay [6] was “inactive” in each case. Besides, the Potency result in assay [7], in assay [8], in assay [9], in assay [10], in assay [11] and in assay [12] was “inactive” in each case. The Potency result in [13], in assay [14], in [15], in [16], in assay [19] and in [17] was “inactive” throughout. Moreover, the Potency entry in assay [18] was “inactive”.

As for `Nc1ccc(S(=O)(=O)c2ccc(N)cc2)cc1`, the Potency result in assay [1], in assay [3], in assay [4], in [5], in assay [6] and in assay [7] was “inactive” throughout. Also, the Potency result in [8], in assay [9], in [10], in assay [11], in assay [12] and in assay [20] was “inactive” in each case. The Potency entry in assay [14], in assay [15], in assay [16], in assay [19], in assay [17] and in assay [18] was “inactive” in each case. Moreover, the Potency result in [2] was “inactive and 27.3 µM (active)”.

As to `Nc1ccn([C@H]2CC[C@@H](CO)O2)c(=O)n1`, the Potency entry in assay [1], in [2], in assay [3], in assay [4], in assay [5] and in assay [6] was “inactive” throughout. In addition, the Potency entry in [7], in assay [8], in assay [9], in [10], in [11] and in assay [13] was “inactive” in each case. Moreover, the Potency entry in [20], in assay [14], in assay [15], in [16], in assay [19] and in assay [17] was “inactive” in each case. Further, in [18], the Potency entry was “inactive”.

Turning to `CCc1nc(N)nc(N)c1-c1ccc(Cl)cc1`, the Potency entry in [1], in assay [2], in assay [4], in [5], in [6] and in assay [7] was “inactive” each time. The Potency entry in assay [8], in assay [9], in assay [11], in [12], in assay [20] and in assay [14] was “inactive” each time. The Potency result in assay [15], in [16], in [19], in assay [17] and in assay [18] was “inactive” each time. The Potency in assay [3] was 39.5 µM (active); in [10], 13.1 µM (active).
